Some test systems named below: HCT-15 colon; HT29 colon; SNB-75 CNS; SNB-19 CNS; U251 CNS; PC-3 prostate; SK-MEL-5 melanoma; UACC-62 melanoma; LOX IMVI melanoma; SK-MEL-28 melanoma.
Test in all cases: NCI-60 one-dose screen, 48 h (100 = growth as untreated, 0 = no growth, -100 = all killed)
What all share (settings): 10 µM unless noted

This is part of a sample that, as a whole, favours compounds with a hit. Of some 83,000 tested, about 20% had one in any assay.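 The endpoint reported here, percent growth, reads 100 for growth as untreated, 0 for no net growth and -100 for all cells dead.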 Unmarked numbers belong to inactive results. Active and inactive are the calls of the source. How the source made its calls: active means growth percent below 10; inactive means the rest.

`Nc1n[nH]c2ccc([C@@H]3Nc4cc5[nH]ncc5cc4[C@H]4C5CCC(C5)[C@@H]34)cc12` (some centres not stated): the growth is 13.7% with HCT-15 colon; 6.61% (active) in the assay with HT29 colon; -9.87% (active) in the assay on SNB-75 CNS; 20.4% with SNB-19 CNS; 19% in the assay on U251 CNS; 25.1% in the assay with PC-3 prostate. Moreover, the growth with SK-MEL-5 melanoma is 9.55% (active); with UACC-62 melanoma it was 33.8%; with LOX IMVI melanoma, 25.4%; with SK-MEL-28 melanoma it was 60.1%.

For `CC1CN=C(c2cccc(-c3ccc(-c4ccccc4)o3)c2)N1` (configuration not stated), the growth was -57.5% (active) in the assay on HCT-15 colon; -43.6% (active) in the assay with HT29 colon; 58.7% in the assay with SNB-75 CNS; 25.8% with SNB-19 CNS; -24.3% (active) in the assay with U251 CNS; 11.2% in the assay on PC-3 prostate. Besides, the growth in the assay on SK-MEL-5 melanoma was -93.3% (active); in the assay with UACC-62 melanoma, -62.2% (active); in the assay with LOX IMVI melanoma, -85.7% (active); with SK-MEL-28 melanoma, -76.3% (active).

Regarding `Cn1cc(-c2csc(-c3cn(C(=O)OC(C)(C)C)c4ccccc34)n2)c2ccnc(Cl)c21`, the growth in the assay with HCT-15 colon was 39.1%; in the assay on HT29 colon, 35.4%; with SNB-75 CNS, 46.8%; in the assay with SNB-19 CNS, 89.1%; in the assay with U251 CNS, 34.1%; in the assay on PC-3 prostate it was 40.5%. For the same molecule, the growth in the assay on SK-MEL-5 melanoma was 81.4%; with UACC-62 melanoma, 78.2%; in the assay on LOX IMVI melanoma it was 52.8%; in the assay on SK-MEL-28 melanoma, 81.2%.

As for `CC[C@@H](c1ccc2cc(OC)ccc2c1)C(C)(C)C(=O)F`, the growth in the assay on HCT-15 colon is 104%; in the assay with HT29 colon it was 118%; in the assay on SNB-75 CNS, 106%; in the assay on SNB-19 CNS, 91.9%; in the assay on U251 CNS, 98.8%; in the assay with PC-3 prostate, 101%. Further, the growth in the assay on SK-MEL-5 melanoma was 106%; in the assay on UACC-62 melanoma, 103%; with LOX IMVI melanoma, 91.4%; in the assay with SK-MEL-28 melanoma it was 106%.

Regarding `Cc1nc2sc(C(=O)Nc3ccc(Cl)cc3)c(N)c2cc1C(O)c1ccccc1` (configuration not stated), the growth is 28.9% with HCT-15 colon; 25% with HT29 colon; 26.5% in the assay with SNB-75 CNS; 41.2% in the assay on SNB-19 CNS; 32.8% in the assay on U251 CNS; 21.9% in the assay on PC-3 prostate. Further, the growth was 30.4% with SK-MEL-5 melanoma, 17.7% in the assay on UACC-62 melanoma, 33.4% in the assay with LOX IMVI melanoma and 57.5% in the assay on SK-MEL-28 melanoma.

With `Cc1ccc2nc(Cl)c(Cn3nnnc3SCc3ccccc3)cc2c1`, the growth was 90.7% in the assay with HCT-15 colon; 101% with HT29 colon; 93.4% in the assay with SNB-75 CNS; 98.8% with SNB-19 CNS; 95.8% in the assay on U251 CNS; 90.4% with PC-3 prostate. For the same molecule, the growth in the assay with SK-MEL-5 melanoma is 93%; in the assay on UACC-62 melanoma it was 83.7%; with LOX IMVI melanoma it was 86.7%; with SK-MEL-28 melanoma it was 107%.

For the molecule `CCOC(=O)Nc1nc2ccc(SCC(C)C)cc2s1`, the growth in the assay with HCT-15 colon is 25.5%; with HT29 colon it was 9.7% (active); in the assay on SNB-75 CNS, 74.3%; in the assay with SNB-19 CNS, 49.9%; with U251 CNS, 34.3%; with PC-3 prostate it was 36.9%. The growth with SK-MEL-5 melanoma is 34.1%; with UACC-62 melanoma, 17.3%; in the assay with LOX IMVI melanoma, 36.3%; in the assay with SK-MEL-28 melanoma, 62.3%.

As for `O=[N+]([O-])/C(=C\c1ccco1)c1ccccc1Cl`, the growth is 67.7% in the assay with HCT-15 colon; 69.7% with HT29 colon; 64.8% in the assay on SNB-75 CNS; 79.7% in the assay with SNB-19 CNS; 72.6% with U251 CNS; 45.8% in the assay on PC-3 prostate. Further, the growth in the assay on SK-MEL-5 melanoma is 76.7%; in the assay with UACC-62 melanoma, 33.8%; in the assay with LOX IMVI melanoma it was 64.2%; in the assay with SK-MEL-28 melanoma it was 60.3%.

As for `CCN(CC)c1ccc(N2C(=O)/C(=C/c3cccs3)SC2=S)cc1`, the growth in the assay on HCT-15 colon was 102%; in the assay on HT29 colon, 101%; in the assay with SNB-75 CNS, 93.9%; with SNB-19 CNS it was 94.6%; with U251 CNS, 89.1%; in the assay on PC-3 prostate, 64.1%. The growth in the assay with SK-MEL-5 melanoma is 93.8%; in the assay with UACC-62 melanoma, 80.8%; in the assay on LOX IMVI melanoma, 88.8%; with SK-MEL-28 melanoma, 97.6%.

Regarding `O=S(=O)(c1ccccc1)N1CCCN(c2nc(-c3ccccc3)nc3nc(-c4ccccc4)oc23)CC1`, the growth in the assay with HCT-15 colon is 109%; in the assay on HT29 colon, 109%; with SNB-75 CNS it was 88.5%; with SNB-19 CNS, 101%; with U251 CNS, 107%; in the assay on PC-3 prostate, 105%. Besides, the growth with SK-MEL-5 melanoma is 103%; in the assay on UACC-62 melanoma, 102%; in the assay with LOX IMVI melanoma it was 99.9%; in the assay on SK-MEL-28 melanoma, 110%.

For the molecule `Cc1ccccc1CNc1c2ccccc2nc2ccccc12`, the growth is 14.6% with HCT-15 colon; 8.87% (active) in the assay with HT29 colon; 45.3% in the assay with SNB-75 CNS; 27.1% in the assay on SNB-19 CNS; 21.3% in the assay with U251 CNS; 25.6% in the assay on PC-3 prostate. Further, the growth in the assay on SK-MEL-5 melanoma was 33.9%; with UACC-62 melanoma, 46.7%; with LOX IMVI melanoma, 9.12% (active); with SK-MEL-28 melanoma it was 58.3%.

With `O=C(OC[C@@H]1CO1)c1cccc2c(=O)c3ccccc3[nH]c12`, the growth in the assay on HCT-15 colon was -5.09% (active); in the assay on HT29 colon it was -7.33% (active); in the assay with SNB-75 CNS, -88.2% (active); in the assay on SNB-19 CNS, -7.9% (active); with U251 CNS, -15.7% (active); in the assay on PC-3 prostate, -21.1% (active). The growth is -90.9% (active) with SK-MEL-5 melanoma, -89.2% (active) with UACC-62 melanoma, -78.1% (active) in the assay with LOX IMVI melanoma and -62.6% (active) in the assay with SK-MEL-28 melanoma.

Regarding `COC(c1ccc2ccccc2c1)C(C)C(F)F` (configuration not stated), the growth in the assay with HCT-15 colon is 112%; in the assay on HT29 colon it was 98.2%; with SNB-75 CNS it was 95.9%; with SNB-19 CNS, 101%; in the assay with U251 CNS, 102%; in the assay on PC-3 prostate, 96.6%. In addition, the growth in the assay on SK-MEL-5 melanoma was 112%; in the assay with UACC-62 melanoma, 93.4%; with LOX IMVI melanoma, 101%; in the assay with SK-MEL-28 melanoma, 96.3%.

In the case of `COc1ccc(C(c2cc(OC)c(OC)c(OC)c2)N2CCCC2)cc1` (configuration not stated), the growth in the assay on HCT-15 colon was 52.7%; in the assay on HT29 colon, 40.6%; in the assay with SNB-75 CNS it was 84.1%; in the assay on SNB-19 CNS it was 90.5%; in the assay on U251 CNS it was 77.8%; in the assay with PC-3 prostate, 63.9%. The growth with SK-MEL-5 melanoma was 65.2%; in the assay with UACC-62 melanoma, 57.4%; in the assay with LOX IMVI melanoma, 73%; in the assay with SK-MEL-28 melanoma, 80.1%.

In the case of `CCOC(=O)N1CCN(S(=O)(=O)c2oc(-c3ccc(Cl)cc3)nc2C#N)CC1`, the growth in the assay on HCT-15 colon was -8.32% (active); in the assay on HT29 colon, 79.3%; in the assay with SNB-75 CNS, 87.9%; in the assay on SNB-19 CNS it was 98.3%; in the assay with U251 CNS it was 95.9%; in the assay with SK-MEL-5 melanoma, 97.4%. Moreover, the growth is 98.8% in the assay on UACC-62 melanoma, 10.8% with LOX IMVI melanoma and 105% in the assay with SK-MEL-28 melanoma.

Regarding `C=CCCC(=O)N1C=CC(=O)[C@H](O)[C@@H]1/C=C/c1ccccc1`, the growth with HCT-15 colon was 36.5% [100 µM]; in the assay with HT29 colon, 39.4% [100 µM]; in the assay with SNB-75 CNS, 85% [100 µM]; in the assay with SNB-19 CNS it was 44.5% [100 µM]; in the assay on U251 CNS it was 33% [100 µM]; in the assay on SK-MEL-5 melanoma it was 0.433% [100 µM] (active). Besides, the growth with UACC-62 melanoma is 27.8% [100 µM]; in the assay on LOX IMVI melanoma, 27.9% [100 µM]; with SK-MEL-28 melanoma, 53.7% [100 µM].

As for `CCCCNC1=C(OCC)C(=O)c2ccccc2C1=O`, the growth was 94.3% in the assay on HCT-15 colon; 123% in the assay on HT29 colon; 96.1% with SNB-75 CNS; 100% in the assay on SNB-19 CNS; 99.7% in the assay with U251 CNS; 91.9% with SK-MEL-5 melanoma. Also, the growth with UACC-62 melanoma is 97.5%; in the assay with LOX IMVI melanoma, 68.8%; with SK-MEL-28 melanoma, 114%.

The values are drawn from PubChem BioAssay (NCI).
